Pf growth 48h: P. falciparum growth inhibition at 48 hours (one generation). actives 5.9% (n = 310,000). Potency, µM (titrated, usually from 28.7 µM), for the others: top-dose activity change, negative = inhibition, actives largely listed as inhibitors. P. falciparum luciferase growth in erythrocytes, 48 h; further: potency means the concentration at half of the fitted maximal effect; on the % scale 0 is the no-effect control and ±100 the full control effect
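Parasite viability was followed by luminescence of a genomically integrated firefly luciferase. Cultures held 0.1% parasitemia at 2% hematocrit (final), incubated under 5% CO2 at 37 C.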
Shiga inhibitor: Shiga toxin inhibition | Vero cells, Shiga toxin protein synthesis inhibition reporter | inhibition, % at 38.7 µM | actives 9.2% (n = 290,000); in the data active means inhibition mostly above about 28%, no sharp cut-off; inactive means mostly below about 43%; further: 0% is about no effect
Sm TGR block: inhibitors of Schistosoma mansoni thioredoxin glutathione reductase; Q962Y6; AID 485364; actives 3% (n = 360,000); purified TGR, DTNB reduction, TNB absorbance 405 nm; Potency, µM (highest dose often 114 µM), for the others: at the highest dose activity change, negative = inhibition, most hits filed as inhibitors; further: potency means the concentration at half of the fitted maximal effect; on the % scale 0 is the no-effect control and ±100 the full control effect; nearly all actives have a fitted effect of over 60% in size
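TGR 20 nM + NADPH 100 uM (dispensed conc.), cpd preinc 15 min RT; start with NADPH (500 uM addition) then DTNB (15 mM addition). Kinetic TNB absorbance, 405 nm filter. Four-parameter Hill fit across titration.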
NS1 inh: inhibitors of influenza NS1 protein function; AID 2326; Potency, µM (series often up to 46.1 µM), for inactives: at the highest dose activity, positive = more growth; actives 0.4% (n = 270,000); calls by dose curve; further: potency means the concentration at half of the fitted maximal effect; actives are rising curves; nearly all actives have a fitted effect of over 50% in size
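S. cerevisiae expressing influenza A NS1, grown in glucose, washed, then diluted 1:100 into pH 6.0 -URA galactose medium with 23 nl compound. Growth recovery read as OD600; NS1-free strain serves as control.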
Cycloheximide cs: affects cycloheximide protein synthesis inhibition readout, counter-screen. cell reporter, cycloheximide protein synthesis inhibition counterscreen. actives 12% (n = 300,000). max response, %; in the data active means max response mostly above about 13%, no sharp cut-off; inactive means mostly below about 14%; further: read at 38.3 µM for the half of the compounds with a filed dose; 0% is about no effect
Pf growth 96h: inhibits malaria parasite growth, 96 h. actives 6.9% (n = 320,000). Potency, µM (titrated, usually from 28.7 µM), for the others: at the top dose activity change, negative = inhibition, usual class: inhibitors. P. falciparum luciferase reporter growth, 96 h; further: potency means the concentration at half of the fitted maximal effect; on the % scale 0 is the no-effect control and ±100 the full control effect
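Infected RBCs, 2% Hct / 0.05% parasitemia final; luciferase-reporter P. falciparum; cpd 96 h, 37 C, 5% CO2; luciferase detection reagent; luminescence.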
* marks the source's active call; other numbers are inactive results; i = inactive; u = inconclusive; x = not tested or not shown. The list is not random: actives were taken first. Their share in the collection is about 21%. Unless noted, the call rests on the fitted dose curve; in most records, active means well fitted curve in the direction sought with a large enough effect; inconclusive means small, poorly fitted or top-dose-only effect, or another doubt; inactive means no such curve, though single readings can be large; an effect the other way counts as inactive or inconclusive.

SMILES | Pf growth 48h | Shiga inhibitor | Sm TGR block | NS1 inh | Cycloheximide cs | Pf growth 96h
Cc1cc(Cl)ccc1NC(=S)NCc1cccs1 | -17% | -1 | 3% | -7% | 7 | u
O=C(NCC1CCCO1)c1cccc(NC(=O)c2ccccc2)c1 (stereo unspecified) | 5% | -21 | 8% | 13% | 2 | -5%
COc1ccc(C2CC(=O)C=C(NCc3ccc4c(c3)OCO4)C2)cc1 (stereo unspecified) | -22% | 10 | 10% | -1% | -1 | 3%
COc1ccc(-c2csc(Nc3ccccc3)[n+]2CC(O)c2ccc([N+](=O)[O-])cc2)cc1 (stereo unspecified) | 1.3µM* | 32 | -2% | 6% | 18* | 1.5µM*
S=C(Nc1ccc2nsnc2c1)NC1CCCCC1 | 62% | 88* | u | -29% | 59* | 6%
CCc1nn(CC(=O)NCCCc2ccccc2)c(=O)c2cc3ccccc3n12 | x | x | 0% | x | x | x
O=C(CN1C(=O)C2CCCCN2c2ccc(C(=O)N3CCCC3)cc21)NCc1ccccc1F (stereo unspecified) | x | x | -11% | x | x | x
Cc1ccc(-n2c(SCC(=O)c3c(N)n(C4CC4)c(=O)[nH]c3=O)nnc2N2CCOCC2)cc1 | 10µM* | x | 2% | x | x | u
CCOc1ccccc1-c1nnc2n1N=C(c1ccccc1OC)CS2 | x | -4 | x | x | -4 | x
Cc1ccc(S(=O)(=O)NC(=O)Nc2ccc(C)cc2C)cc1 | 27% | -14 | -1% | 11% | 7 | 3%
CCN(CC(=O)Nc1c(C(=O)OC)[nH]c2ccc(C)cc12)c1ccc2c(c1)OCO2 | 13µM* | -14 | 50µM* | 4% | -2 | u
Cc1ccc(NS(=O)(=O)c2ccc(OCC(=O)Nc3cccc([N+](=O)[O-])c3)c(C)c2)cc1 | u | -19 | 11% | 7% | 0 | 15µM*
COc1ccc(S(=O)(=O)N2CCN(CCOc3ccc(Br)cc3)CC2)cc1OC | 8.3µM* | x | -3% | x | x | u
COc1ccc(N2CCN(S(=O)(=O)c3ccc(-c4ccno4)cc3OC)CC2)cc1 | x | x | -15% | x | x | x
CC(/C=N/NC(=O)Cn1cnc2ccccc21)=C\c1ccccc1 | -18% | -9 | -1% | 1% | -4 | 0%
O=C(NC1CCCC1)c1ccc(Cl)s1 | u | 11 | 0% | -11% | 3 | 4%
COC(=O)c1cc(NC(=O)c2ccc(-c3ccc(Cl)cc3Cl)o2)cc(C(=O)OC)c1 | x | x | 3% | x | x | x
O=C(COc1ccc(Nc2ccccc2)cc1)Nc1ccncc1 | -6% | x | 45µM* | x | x | 0%
O=S(=O)(Cc1nnnn1-c1ccccc1)c1ccc(F)cc1 | 0% | -3 | -1% | 18% | 0 | -9%
CCC1=C2CC[C@H]3C(=O)N(CC)C(=O)[C@H]3[C@H]2[C@@]2(Cc3ccccc3)C(=NCCOC)OC(=O)N2C1=O | 28% | -5 | 5% | 4% | -7 | 26%
Cc1ccc(N2CCN(S(=O)(=O)c3ccc(F)c(C(=O)Nc4ccc(Cl)cc4Cl)c3)CC2C)cc1 (stereo unspecified) | x | x | -2% | x | x | x
Cc1ccc(C2=NC(=O)/C(=C/c3cc(O)c(O)c(Br)c3)S2)cc1 | 10µM* | 37 | -32% | x | 7 | 35%
Cc1ccc(C2CC(=O)Oc3c(C(C)C)ccc(C)c32)cc1 (stereo unspecified) | x | i | x | x | 0 | x
COc1ccccc1N(C)S(=O)(=O)c1ccc(C(=O)Nc2ncc(C)s2)cc1 | u | x | 2% | x | x | u
Cc1cc(NC(=O)c2cc(C(C)C)on2)nn1Cc1ccc(Cl)cc1 | x | 50 | -2% | -49% | 15 | 9.3µM*
SMILES | Pf growth 48h | Shiga inhibitor | Sm TGR block | NS1 inh | Cycloheximide cs | Pf growth 96h
COC(=O)c1ccccc1NC(=S)NC(=O)c1ccc(C)cc1 | 27% | 24 | 11µM* | -16% | 7 | 16%
COc1cc(CN2CCCC(N3CCN(c4ccc(F)cc4)CC3)C2)ccc1F (stereo unspecified) | 2.1µM* | -8 | 11% | u | 9 | 0.66µM*
Cc1ccc(S(=O)(=O)N2CCC(C(=O)Nc3ccccc3N3CCCCC3)CC2)cc1C | u | x | 11% | x | x | u
C/C(CC(=O)Nc1ccccn1)=N\NC(=O)c1cccc(C)c1 | 37% | 40* | 15% | 2% | 21* | 12%
COCC(C)NC(=O)Cc1ccc(F)cc1 (stereo unspecified) | -15% | 8 | -9% | 22% | -4 | 9.3µM*
CCC(Sc1nc2ccsc2c(=O)n1-c1ccc(Cl)c(C)c1)C(=O)NCc1ccco1 (stereo unspecified) | 13µM* | 44* | u | 19% | 25* | 12µM*
O=C(O)[C@]1(S(=O)(=O)c2ccccc2)C[C@@H]2ON=C(c3cccc(Br)c3)[C@@H]2C1 | 47% | 5 | -30% | 5% | 4 | 2%
Cc1cc(N)n(-c2nc3ccccc3s2)n1 | u | 9 | 29% | 2% | -4 | 4%
Cc1cccc(C)c1NC(=S)N=Nc1c(O)n(C)c2ccc(S(=O)(=O)N3CCOCC3)cc12 | u | -12 | 7% | 5% | -5 | u
CN1CCN(S(=O)(=O)c2cccc(C(=O)Nc3sccc3C(N)=O)c2)CC1 | 13µM* | x | -22% | x | x | u
CCc1nc2scc(-c3cccs3)c2c(=O)o1 | 4% | -5 | -11% | 12% | -1 | u
CCn1c(NC(=O)C2CCCCC2)nc2ccccc21 | 10µM* | 36* | -9% | -4% | 26* | 351%
Oc1sc(C=Nc2ccccc2)c2ccccc12 | -27% | 80* | -1% | -2% | 68* | u
CCc1nn(CC(=O)NCc2ccccc2)c(=O)c2cccn12 | x | x | -2% | x | x | x
CCOc1ccc(-c2c(C(=O)N/N=C/c3ccc(C)cc3)nnn2-c2nonc2N)cc1 | u | 1 | 1% | -8% | -2 | -11%
CCOC(=O)c1[nH]c(C)c(CN(Cc2ccco2)C(=O)C(F)(F)F)c1C | 10µM* | -5 | -9% | -12% | -3 | 1%
Cc1ccc(Cl)cc1N1CCN(c2ncnc3onc(C)c23)CC1 | x | x | 6% | x | x | x
COc1ccc2nc(NC(=O)c3ccc([N+](=O)[O-])o3)sc2c1 | u | 55* | 3% | -6% | 34* | 276%
Cc1ccc2sc(N(Cc3cccnc3)C(=O)CCOc3ccccc3)nc2c1C | x | x | 35µM* | x | x | x
CN(C)c1ccc(/C=N\Nc2ccccn2)cc1 | 113% | 47* | -10% | -12% | 24* | 27%
Cc1nn(-c2ccccc2)c(C)c1C(=O)NCc1ccc(F)cc1 | -8% | -3 | -10% | -10% | 0 | 12%
Cc1cccc(N=Nc2c(O)[nH]c3ccc(Br)cc23)c1 | 44% | 31* | -8% | 0% | 39* | 6%
N#Cc1c(N)nc2c(c1-c1ccncc1)CCCCC2 | u | 1 | 5% | -8% | -7 | 7.4µM*
COc1cc(C#Cc2ccc3cc(C(C)(C)O)oc(=O)c3c2)cc(OC)c1 | 18% | x | -14% | x | x | 0%
